{"source": "paper PMC12820563", "about": "“FoxP3 forms a head-to-head dimer in vivo and stabilizes its multimerization on adjacent microsatellites”", "note": "Over roughly 16,000 sequences, “rpm ratio (pull-down/input)” has its median near 0.94; the highest 2% begin near 1.7. Shown is part of a subset that was picked to be rich in the highest values.", "data": [{"biological_target": "T1, MBP-FoxP1dN (Mus musculus, UniProt P58462 326-579)", "T1 sequence": "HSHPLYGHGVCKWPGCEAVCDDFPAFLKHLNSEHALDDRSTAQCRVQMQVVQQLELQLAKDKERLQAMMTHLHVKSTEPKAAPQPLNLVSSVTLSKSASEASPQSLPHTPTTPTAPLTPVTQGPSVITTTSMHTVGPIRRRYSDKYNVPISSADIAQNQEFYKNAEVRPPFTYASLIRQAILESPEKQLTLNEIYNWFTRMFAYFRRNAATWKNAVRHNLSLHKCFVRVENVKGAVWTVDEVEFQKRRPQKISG", "assay": "PD-seq (MBP pull-down with sequencing); 20 mM Tris-HCl pH 7.5, 100 mM NaCl, 1.5 mM MgCl2, 0.4 uM protein, 0.1 uM dsDNA library, 30 min, room temperature, amylose pull-down; high values mean tight binding", "conditions": "protein: recombinant; tags: His6-MBP; chain copies: 2; dsDNA, one strand shown", "how_it_was_run": "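His6-MBP-tagged mouse FoxP3 or FoxP1 fragment lacking the N-terminus, expressed in E. coli, was mixed at 0.4 µM with 0.1 µM Klenow-filled double-stranded degenerate DNA library. Incubation was 30 min at room temperature in Tris pH 7.5 buffer with NaCl and MgCl2. Complexes were caught on amylose resin and washed three times; DNA was released with proteinase K, PCR-barcoded and Illumina-sequenced. Binding is reads-per-million enrichment, pull-down over input, with replicates pooled.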", "values": [{"sequence": "GATGATTGTTCTCCCAGCTGATGAATTCAACTCGTCGAGTAAACAAATTTTCCTAATCTTTCTGTTCAAGCGCCATCTAC", "binding signal": "0.869 RPM ratio (pull-down/input)"}, {"sequence": "GATGATTGTTCTCCCAGCTGATGAATTACTAAGGTCGAGTAAACAAATTTTCCTAATCTTTCTGTTCAAGCGCCATCTAC", "binding signal": "1.03 RPM ratio (pull-down/input)"}, {"sequence": "GATGATTGTTCTCCCAGCTGATGAATTCCTTGTTTCGAGTAAACAAATTTTCCTAATCTTTCTGTTCAAGCGCCATCTAC", "binding signal": "0.969 RPM ratio (pull-down/input)"}, {"sequence": "GATGATTGTTCTCCCAGCTGATGAATTGACACAATCGAGTAAACAAATTTTCCTAATCTTTCTGTTCAAGCGCCATCTAC", "binding signal": "1.75 RPM ratio (pull-down/input)"}, {"sequence": "GATGATTGTTCTCCCAGCTGATGAATTCTGACTTTCGAGTAAACAAATTTTCCTAATCTTTCTGTTCAAGCGCCATCTAC", "binding signal": "0.897 RPM ratio (pull-down/input)"}, {"sequence": "GATGATTGTTCTCCCAGCTGATGAATTATCTTTCTCGAGTAAACAAATTTTCCTAATCTTTCTGTTCAAGCGCCATCTAC", "binding signal": "0.948 RPM ratio (pull-down/input)"}, {"sequence": "GATGATTGTTCTCCCAGCTGATGAATTATTTACGTCGAGTAAACAAATTTTCCTAATCTTTCTGTTCAAGCGCCATCTAC", "binding signal": "2.19 RPM ratio (pull-down/input)"}, {"sequence": "GATGATTGTTCTCCCAGCTGATGAATTTTATTTATCGAGTAAACAAATTTTCCTAATCTTTCTGTTCAAGCGCCATCTAC", "binding signal": "2.95 RPM ratio (pull-down/input)"}, {"sequence": "GATGATTGTTCTCCCAGCTGATGAATTAGTGCGTTCGAGTAAACAAATTTTCCTAATCTTTCTGTTCAAGCGCCATCTAC", "binding signal": "1.1 RPM ratio (pull-down/input)"}, {"sequence": "GATGATTGTTCTCCCAGCTGATGAATTTCTGCAGTCGAGTAAACAAATTTTCCTAATCTTTCTGTTCAAGCGCCATCTAC", "binding signal": "0.883 RPM ratio (pull-down/input)"}, {"sequence": "GATGATTGTTCTCCCAGCTGATGAATTTGGTTGTTCGAGTAAACAAATTTTCCTAATCTTTCTGTTCAAGCGCCATCTAC", "binding signal": "1.29 RPM ratio (pull-down/input)"}, {"sequence": "GATGATTGTTCTCCCAGCTGATGAATTCTCTTTATCGAGTAAACAAATTTTCCTAATCTTTCTGTTCAAGCGCCATCTAC", "binding signal": "0.967 RPM ratio (pull-down/input)"}, {"sequence": "GATGATTGTTCTCCCAGCTGATGAATTACCAATCTCGAGTAAACAAATTTTCCTAATCTTTCTGTTCAAGCGCCATCTAC", "binding signal": "0.961 RPM ratio (pull-down/input)"}, {"sequence": "GATGATTGTTCTCCCAGCTGATGAATTCTAATAGTCGAGTAAACAAATTTTCCTAATCTTTCTGTTCAAGCGCCATCTAC", "binding signal": "0.905 RPM ratio (pull-down/input)"}, {"sequence": "GATGATTGTTCTCCCAGCTGATGAATTGTTCCGATCGAGTAAACAAATTTTCCTAATCTTTCTGTTCAAGCGCCATCTAC", "binding signal": "1.04 RPM ratio (pull-down/input)"}, {"sequence": "GATGATTGTTCTCCCAGCTGATGAATTGACTTCTTCGAGTAAACAAATTTTCCTAATCTTTCTGTTCAAGCGCCATCTAC", "binding signal": "0.996 RPM ratio (pull-down/input)"}, {"sequence": "GATGATTGTTCTCCCAGCTGATGAATTTATCTAATCGAGTAAACAAATTTTCCTAATCTTTCTGTTCAAGCGCCATCTAC", "binding signal": "1.32 RPM ratio (pull-down/input)"}, {"sequence": "GATGATTGTTCTCCCAGCTGATGAATTGGTGTGTTCGAGTAAACAAATTTTCCTAATCTTTCTGTTCAAGCGCCATCTAC", "binding signal": "1.34 RPM ratio (pull-down/input)"}, {"sequence": "GATGATTGTTCTCCCAGCTGATGAATTGTGTGTGTCGAGTAAACAAATTTTCCTAATCTTTCTGTTCAAGCGCCATCTAC", "binding signal": "1.52 RPM ratio (pull-down/input)"}, {"sequence": "GATGATTGTTCTCCCAGCTGATGAATTGTTTGTGTCGAGTAAACAAATTTTCCTAATCTTTCTGTTCAAGCGCCATCTAC", "binding signal": "2.77 RPM ratio (pull-down/input)"}]}]}
